RORg inh = ROR gamma (mouse) transcription inhibition; hit rate 5.4% among 310,000; Potency, µM (highest dose often 53.6 µM), for the others: top-dose activity change, negative = inhibition, most hits filed as inhibitors; P51450; Drosophila S2 Gal4-RORgamma UAS-luciferase reporter, 20 h; also: potency is read from the fitted curve at half-maximal effect; % is scaled to controls: 0 for no effect and ±100 for the full control effect; nearly all actives have a fitted effect of over 60% in size
Target sequence (P51450 whole entry, looked up, the tested form may be a part): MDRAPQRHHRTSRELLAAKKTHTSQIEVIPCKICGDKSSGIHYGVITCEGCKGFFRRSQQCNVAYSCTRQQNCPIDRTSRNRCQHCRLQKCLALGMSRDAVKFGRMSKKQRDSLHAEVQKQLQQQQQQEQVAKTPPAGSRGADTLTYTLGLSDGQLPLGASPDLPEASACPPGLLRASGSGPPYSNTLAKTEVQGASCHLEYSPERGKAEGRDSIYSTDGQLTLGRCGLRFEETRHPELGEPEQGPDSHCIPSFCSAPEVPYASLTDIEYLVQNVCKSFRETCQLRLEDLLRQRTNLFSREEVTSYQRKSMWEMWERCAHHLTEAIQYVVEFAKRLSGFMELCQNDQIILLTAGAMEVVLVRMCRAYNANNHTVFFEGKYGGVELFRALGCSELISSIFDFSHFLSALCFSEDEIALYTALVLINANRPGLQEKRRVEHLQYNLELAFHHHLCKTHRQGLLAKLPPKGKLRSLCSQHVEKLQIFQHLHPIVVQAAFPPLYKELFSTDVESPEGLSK
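In this cell-based reporter format, copper sulfate (700 uM final) drives Gal4–ROR gamma fusion expression from a metallothionein promoter in Drosophila Schneider cells; compounds preincubated 1 hr, reporter read after 20 hr at ambient temperature.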
Chronic BCR inh = blocks chronic active B-cell receptor signaling; AID 493014; hit rate 0.05% among 340,000; ABC-DLBCL IkBa-CBG/CBR reporter, luminescence ratio, 4 h; Potency, µM (highest dose often 46.1 µM), without a hit: at the top dose activity change, negative = inhibition, usual class: inhibitors; active = well fitted inhibition curve with a large enough effect in the signal ratio, with a control signal flat, not every such curve was filed as active; inconclusive = small, poorly fitted or top-dose-only effect, or effect the other way, or a change in a side signal; the % refers to the signal ratio;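 also: potency is read from the fitted curve at half-maximal effect; plate controls were basal doxycycline-induced cells for no effect and cells given 10 µM MG132 for full effect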
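Doxycycline induced both beetle luciferases in TMD8 lymphoma cells; IKK-driven degradation limits the IkappaBalpha-fused green signal, while red luminescence normalises for cell number and nonspecific effects. Compounds tested up to 46 uM, 4 hrs.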
Gal4-VP16 FLuc = counter-screen for ROR gamma inhibitors: Gal4-VP16 reporter. Drosophila S2 Gal4-VP16 UAS-luciferase, luminescence, 20 h. Potency, µM (top dose mostly 53.6 µM), for the others: at the highest dose activity, negative = inhibition, most hits filed as inhibitors. hit rate 3.5% among 310,000;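 also: Gal4-VP16 expression switched on by copper sulfate through the metallothionein promoter; potency is read from the fitted curve at half-maximal effect; % is scaled to controls: 0 for no effect and ±100 for the full control effect; nearly all actives have a fitted effect of over 50% in size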
SW480 rerep = induces DNA re-replication in SW480 colon adenocarcinoma cells; hit rate 1.8% among 340,000; SW480 DNA re-replication, Hoechst DNA content imaging, 48 h; Potency, µM (highest dose often 46.1 µM), for inactives: top-dose re-replication activation, actives largely listed as activators; also: potency is read from the fitted curve at half-maximal effect; % of control where 0% means no effect; nearly all actives have a fitted effect of over 55% in size
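Image-based DNA-content assay: after two days of treatment, nuclei were labelled with the DNA dye Hoechst and imaged, and hits were compounds raising the count of nuclei showing high fluorescence intensity.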
Giardia kill = kills Giardia lamblia; hit rate 0.15% among 340,000; activity change, % at 7.66 µM, hits read low; AID 540267; Giardia lamblia trophozoite viability; in the data active = activity change below about -80%; inconclusive = between about -30% and that limit;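 also: parasites exposed to compound for two days anaerobically before the ATP read; % is scaled to controls: 0 for no effect and ±100 for the full control effect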
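Trophozoite viability was measured as ATP-dependent luminescence, read 15-30 min after reagent addition. Before that, parasites at 100 cells/well were exposed to compounds for 48 h, anaerobically, at 37 deg C.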
MCF10A rereplic = induces DNA re-replication in MCF 10a normal breast cells; hit rate 2.9% among 350,000; MCF 10A DNA re-replication, Hoechst nuclear intensity, 48 h; Potency, µM (titrated, usually from 46.1 µM), for the others: at the top dose activity, positive = re-replication, hits mostly activators; AID 624296; also: potency is read from the fitted curve at half-maximal effect; % of control where 0% means no effect; nearly all actives have a fitted effect of over 50% in size
* hit, by the source's call; ? = inconclusive; · = no result given; [ ] = another dose, or the depositor's remark. This is a sample that favours compounds with a hit; in the whole collection about 8.3% have one here. Unless noted, calls follow the shape of the dose curve; as a rule, active = well fitted curve in the direction sought with a large enough effect; inconclusive = small, poorly fitted or top-dose-only effect, or another doubt; inactive = no such curve, though single readings can be large; an effect the other way counts as inactive or inconclusive.

SMILES	RORg inh	Chronic BCR inh	Gal4-VP16 FLuc	SW480 rerep	Giardia kill	MCF10A rereplic
Cc1ccc(-c2cc(C(F)F)n3ncc(C(=O)N4CCc5ccccc54)c3n2)cc1	-0.2%	8.2%	0.1%	7.31µM*	-12.1	2.59µM*
Cc1ccc(S(=O)(=O)CCc2nnc(NC(=O)c3cnccn3)s2)cc1	-18.1%	-20.0%	0.1%	-9.5%	28.0	-4.2%
Cc1cc(C)c2nc(NNC(=O)c3cc(-c4cccs4)nc4ccccc34)sc2c1	1.78µM*	-16.0%	10µM*	?	-5.2	?
O=C(/C=C/c1ccc(O)cc1)c1ccccc1O	?	·	-1.7%	·	·	·
CCOc1cc(CNc2ccc(N3CCCC3)cc2)cc(Cl)c1OC	-10.9%	-12.4%	14.5%	16.4µM*	-2.6	?
COCc1ccc(CN2CCc3c([nH]c4ccccc34)C2C(C)(C)C)o1 (stereo not drawn)	11.2µM*	-3.6%	?	?	1.1	?
O=C(Nc1ccccc1F)Nc1ccccc1Br	31.1%	?	?	-13.1%	-1.2	-10.7%
Cc1cc2n(n1)SC(Nc1ccccc1)N2 (stereo not drawn)	3.16µM*	?	4.47µM*	-2.6%[9.22 µM]	-0.3	-3.4%
CN(C)C/C=C/C(O)(c1ccccc1)c1ccccc1	2.4%	-0.8%	-3.4%	3.8%	25.7	16.4µM*
O=[N+]([O-])c1cccc(-c2cc(-c3cc(Br)ccc3O)[nH]n2)c1	7.08µM*	?	11.2µM*	?	28.5	14.3%
CN(C)c1ncc(C2=C(Cl)C(=O)C(N3CCCC3)=C(Cl)C2=O)s1	·	·	·	9.2µM*	-6.3	?
COC(=O)c1cc(=O)n2c(sc3ccccc32)c1C#N	-14.5%	?	9.4%	23.1µM*	-7.0	20.6µM*
CCOc1ccc(NC2=C(OC)C(=O)c3ccccc3C2=O)cc1	-3.1%	-1.6%	-25.2%	10.1%	-5.0	13.1%
CCc1ccc2nc(NC(=O)c3cc(C)on3)sc2c1	5.62µM*	?	?	6.51µM*	-2.0	6.51µM*
CC(C)(OC(=O)c1ccc(C#N)cc1)c1cc2ccccc2c(=O)o1	·	14.6%	·	2.1%[9.22 µM]	9.0	?
O=C(CSc1ncn[nH]1)CSc1ncn[nH]1	-14.1%	-0.8%	-7.3%[10 µM]	11.2%	-0.8	-1.1%
COc1ccc(OC)c(S(=O)(=O)ON2C(=O)c3ccccc3C2=O)c1	5.62µM*	-0.5%	7.94µM*	?	-20.0	6.51µM*
O=C(NC1=NCCS1)c1cc(-c2ccc(F)cc2)nc2ccccc12	10µM*	?	11.2µM*	-4.3%	21.8	28.8%
CCCc1c(O)nc(SCC(=O)NCc2ccco2)[nH]c1=O	-2.7%	5.6%	-4.7%	4.8%	-10.9	-8.7%
Cc1cc(C)n(-c2nc(-n3nc(C)cc3C)c3c4c(sc3n2)COC(C)(C)C4)n1	3.55µM*	?	12.6µM*	·	·	·
CC(C)c1ccc(C2C3=C(CC(c4ccco4)CC3=O)Nc3nc(C(F)(F)F)nn32)cc1 (stereo not drawn)	·	·	·	·	1.5	·
S=C(Nc1ccccc1)Nc1ccc(Cl)cc1Cl	?	-1.9%	-12.0%[0.365 µM]	-1.5%	-9.5	0.1%
Cc1cccc(NC2=Nc3ccccc3N3C2=Nc2c(c(C)nn2-c2ccccc2)C3c2ccc(O)c(O)c2)c1 (stereo not drawn)	-11.2%	15.2%	-21.1%	7.31µM*	-3.8	?
COc1ccc(S(=O)(=O)N2CCCCC2)cc1NC(=O)C1CC1C (stereo not drawn)	·	4.6%	·	1.4%	-0.3	8.3%
CCCCN(C)CC(O)Cn1cc(/C=C/C(=O)c2ccc(OCC)cc2)c2ccccc21 (stereo not drawn)	?	?	-27.1%	·	·	·
SMILES	RORg inh	Chronic BCR inh	Gal4-VP16 FLuc	SW480 rerep	Giardia kill	MCF10A rereplic
CCOC(=O)Cc1c(C)nc2c(-c3ccc(Cl)cc3)c(C)[nH]n2c1=O	6.31µM*	11.3%	6.31µM*	2.3%	3.8	-5.7%
CC(C)(C)c1cc(C(c2cccnc2)N2CCN(CCO)CC2)cc(C(C)(C)C)c1O (stereo not drawn)	12.6µM*	?	17.8µM*	-0.7%	20.1	1.0%
CSc1nnc(C)c(/C=C/NOCc2ccc(Cl)cc2)n1	26.7%	-0.5%	-1.1%	7.8%	9.3	?
O=[N+]([O-])c1ccccc1/C=C/C=N/n1c(-c2ccccc2F)n[nH]c1=S	14.1µM*	?	-3.5%	-7.4%	1.5	0.5%
Cc1ccnc(NS(=O)(=O)c2ccc(NC(=O)c3ccc([N+](=O)[O-])s3)cc2)n1	0.9%	?	-12.1%	18.4µM*	5.7	11.6µM*
CCOc1ccc(S(=O)(=O)NCC(c2ccco2)S(=O)(=O)c2cccs2)cc1 (stereo not drawn)	·	-9.4%	·	·	·	·
CCc1ccccc1NC(=O)CN(C)C(=O)COC(=O)c1ccco1	·	1.3%	·	-24.2%	6.7	11.6%
OC(CNCC1COc2ccccc2O1)COc1ccc(Cl)cc1 (stereo not drawn)	12.3%	1.2%	0.8%	-0.3%	?	24.7%
Cc1ccc[n+](/C(=C\C(=C=[N-])C#N)C(=O)c2ccc(Cl)cc2)c1	17.8µM*	1.4%	?	-0.2%	18.0	-1.8%
NC1=NC[C@H](c2ccccc2)N1CCc1cccc(F)c1	-13.4%	?	3.3%	-11.7%	5.9	-2.0%
CCc1nnc(NC(=O)CCS(=O)(=O)c2ccc(C)cc2)s1	·	-3.9%	·	1.4%	-12.5	129.6%
COc1coc(/C=C/C(=O)O)cc1=O	8.3%	2.9%	-1.0%	1.46µM*	-1.1	-1.3%
C=CCn1c(C)cc(C(=O)COC(=O)COc2ccccc2C#N)c1C	-0.3%	-3.4%	1.2%	-1.0%	-11.3	6.7%
COc1ccc(-c2cc(C(F)(F)F)n3nc(C(=O)NCCCN4CCOCC4)cc3n2)cc1	19.2%	-11.1%	-4.5%	8.2µM*	3.5	?
C=C(NC(=O)C(=C)NC(=O)c1csc(C2=N[C@@H]3c4csc(n4)[C@@H]4NC(=O)c5csc(n5)[C@@H]([C@](C)(O)[C@H](C)O)NC(=O)[C@@H]5CSC(=N5)/C(=C/C)NC(=O)[C@@H]([C@H](C)O)NC(=O)c5csc(n5)[C@]3(CC2)NC(=O)[C@@H](C)NC(=O)C(=C)NC(=O)[C@@H](C)NC(=O)[C@@H]([C@@H](C)CC)N[C@H]2C=Cc3c([C@H](C)O)cc(nc3[C@@H]2O)C(=O)O[C@H]4C)n1)C(N)=O	1.3%[2.98 µM]	·	-0.5%[17 µM]	7.18µM*	·	8.05µM*
CCCCCOc1ccc(NC(=O)C(=O)NCC2CCCN2CC)cc1 (stereo not drawn)	-10.6%	6.0%	-3.7%	5.5%	4.6	14.6µM*
Cn1c(N2CCCC2)nc2c1c(=O)[nH]c(=O)n2C	-9.7%	3.1%	-5.1%	-0.1%	-4.1	-5.3%
COc1cc(OC)cc(C(=O)NNC(=S)NC(=O)c2cccnc2)c1	11.2µM*	-21.8%	-22.3%	-6.2%	-20.1	1.1%
O=C(O)c1ccc(/C=N/n2c(C3CCCCC3)n[nH]c2=S)cc1	-21.2%	-2.9%	-0.1%	-0.8%	6.1	8.2%
CCN1C(=O)[C@H]2[C@H]3[C@H](O)[C@H](O)C/C(=N/OC[C@@H](C)[C@H](OCc4ccccc4)C(C)C)[C@@H]3CC[C@@H]2C1=O	-19.8%[10 µM]	·	-7.3%[10 µM]	·	·	·
CC1(C)N=C(SCC(=O)Nc2ccc(Cl)cc2)C(c2ccc(Cl)cc2)=N1	-1.5%	?	-11.0%	?	11.1	18.4µM*
Fc1ccccc1CNC(=S)NCc1ccc(Cl)cc1	7.94µM*	8.8%	?	-8.7%	8.9	1.8%

Screening results deposited in PubChem BioAssay by National Center for Advancing Translational Sciences (NCATS).
